Measured values from PubChem BioAssay (Tox21).
Inconclusive results are not listed. Active and inactive are the calls of the source. Unless noted, calls come from the whole dose curve; as a rule, active = well fitted curve in the direction sought with a large enough effect in the repeat runs; inconclusive = weak or mixed curves; inactive = no such curve, though single readings can be large; an effect the other way counts as inactive or inconclusive.

Experiments:
[1] = qHTS RealTime-Glo MT Cell Viability Assay in HEK293 cells - 24 hour (AID 1224886); note: top concentration of the series differs between compounds; nearly all actives have a fitted effect of over 50% in size
Outline: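 Nonlytic real-time viability readout: viable cells convert prosubstrate to NanoLuc substrate, giving luminescence proportional to live cell number. HEK293, 600 cells/well, compound added after 5 h, continuous culture at 37 C.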

[2] = qHTS RealTime-Glo MT Cell Viability Assay in HEK293 cells - 8 hour (AID 1224887); note: top concentration of the series differs between compounds; nearly all actives have a fitted effect of over 50% in size
Outline: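 Tox21 screen in HEK293 using RealTime-Glo MT chemistry, with cells and reagent co-dispensed. Luminescence proportional to viable cell number was captured at intervals during 40 h compound exposure at 37 C.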

[3] = A CellTox Green Cytotoxicity Assay to monitor cytotoxicity in HEK293 cells - 16 hour (AID 1224888); note: nearly all actives have a fitted effect of over 35% in size
Outline: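 Seeding of HEK293 cells together with cytotoxicity dye preceded a 5 h incubation at 37 C/5% CO2. Test compounds in DMSO were then added and fluorescence monitored across 40 h.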

[4] = qHTS RealTime-Glo MT Cell Viability Assay in HepG2 cells - 0 hour (AID 1224889); note: nearly all actives have a fitted effect of over 50% in size
Outline: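 Luminescence read-out: viable HepG2 cells reduce a prosubstrate to a NanoLuc substrate, giving a signal proportional to live cell number. Reads taken at 0, 8, 16, 24, 32 and 40 h of compound exposure at 37 C.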

[5] = A CellTox Green Cytotoxicity Assay to monitor cytotoxicity in HepG2 cells - 8 hour (AID 1224890); note: nearly all actives have a fitted effect of over 45% in size
Outline: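 Nonlytic assay: viable cells exclude the dye, so fluorescence scales with cell death. HepG2 at 600 cells/well, compounds added after 5 h, signal read across 40 h.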

[6] = qHTS assay to identify small molecule antagonists of the estrogen receptor alpha (ER-alpha) signaling pathway using the BG1 cell line in the presence of 0.1 nM 17-beta-estradiol - cell viability counter screen (AID 1259241); note: nearly all actives have a fitted effect of over 40% in size
Outline: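 VM7Luc4E2, 4,000 cells/well, phenol red-free medium + 10% charcoal-stripped FBS; 24 hr plating; cpd + 0.1 nM E2 final, 22 hr 37C/5% CO2; CellTiter-Fluor 30 min, fluorescence.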

[7] = qHTS assay to identify small molecule antagonists of the androgen receptor (AR) signaling pathway using the MDA cell line in the presence of 0.5 nM R1881 - cell viability counter screen (AID 1259242); note: nearly all actives have a fitted effect of over 45% in size
Outline: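 R1881 at 0.5 nM final stimulated MDA-kb2 cells during 16 hr compound treatment at 37C. Cytotoxicity read: CellTiter-Fluor fluorescence after 30 min.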

[8] = target: Estrogen receptor (Homo sapiens) (UniProt P03372); assay: qHTS assay to identify small molecule antagonists of the estrogen receptor alpha (ER-alpha) signaling pathway using the BG1 cell line in the presence of 0.1 nM 17-beta-estradiol (AID 1259244); note: nearly all actives have a fitted effect of over 50% in size
Outline: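 VM7Luc4E2; 4xERE-luciferase; 0.1 nM E2 final; 22 h co-incubation, 37C; ONE-Glo luminescence after 30 min at room temperature.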

[9] = qHTS assay to identify small molecule HDAC inhibitors (AID 1259364);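 note: wild-type HCT-116 cells with endogenous class I/II HDAC activity; top concentration of the series differs between compounds; nearly all actives have a fitted effect of over 45% in size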
Outline: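 Relative class I and II HDAC activity is taken from the luminogenic signal in HCT-116 cells, with compound exposure 2 hr and reagent development 30 min at room temperature.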

[10] = qHTS assay to identify small molecule HDAC inhibitors - cell viability counter screen (AID 1259365)
Outline: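 Luminescence from CellTiter-Glo, developed 30min at room temperature, reports viability of wild-type HCT-116 cells treated 2hr with compounds at 37 C and 5% CO2 after overnight plating.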

[11] = qHTS assay to identify small molecule agonists of the sonic hedgehog signaling (Shh) pathway - cell viability counter screen (AID 1259366); note: nearly all actives have a fitted effect of over 50% in size
Outline: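 Cytotoxicity counter screen run in the same wells as the Shh reporter assay. NIH/3T3 cells carrying a Gli1 response element–driven luciferase were treated with DMSO-dissolved compounds for 24hr, and live-cell protease activity was measured with CellTiter-Fluor.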

[12] = qHTS assay to identify small molecule antagonists of the sonic hedgehog signaling (Shh) pathway - cell viability counter screen (AID 1259367); note: nearly all actives have a fitted effect of over 55% in size
Outline: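 NIH/3T3-derived Gli1-Luc reporter cells (2,000 per well) rested 4 hr at 37 C, then received DMSO compounds plus conditioned medium. After 23 hr of treatment, CellTiter-Fluor was added for 1 hr at 37C and fluorescence read.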

[13] = qHTS assay to identify small molecule agonists of the sonic hedgehog signaling (Shh) pathway (AID 1259368; calls by dose curve;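 note: NIH/3T3-derived 3T3Gli1-Luc cells carrying a stable Gli1-driven firefly luciferase reporter; series mostly up to about 92 µM; nearly all actives have a fitted effect of over 15% in size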)
Outline: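 Mouse fibroblast (NIH/3T3) reporter cells with stably integrated Gli1-Luc were treated 24 hr with compound; firefly luciferase luminescence served as the read-out.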

[14] = target: Estrogen receptor beta (Homo sapiens) (UniProt Q92731); assay: qHTS assay to identify small molecule agonists of the estrogen receptor beta (ER-beta) signaling pathway (AID 1259377; active = well fitted activation curve with a large enough effect in the signal ratio in the repeat runs, not every such curve was filed as active; the % refers to the signal ratio)
Outline: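 HEK293T ER-beta-UAS-bla; 2% charcoal-stripped FBS; cells pre-incubated 6 hr, compound 16 hr, 37C/5% CO2; LiveBLAzer B/G FRET substrate 2 h RT; fluorescence intensity read.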

[15] = qHTS assay to identify small molecule agonists of the androgen receptor (AR) signaling pathway in the presence of an antagonist - cell viability counter screen (AID 1259379);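 note: MDA-kb2 human breast cancer cells carrying an MMTV luciferase reporter; series mostly up to about 92 µM; nearly all actives have a fitted effect of over 25% in size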
Outline: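 A CellTiter-Fluor read-out measured viability of MDA-kb2 reporter cells (MMTV promoter with AR and GR response elements). Treatment: nilutamide 3.0uM final with compounds at 15 concentrations, 16 hr, 37C, 0% CO2.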

[16] = qHTS assay to identify small molecule agonists of the estrogen receptor beta (ER-beta) signaling pathway - cell viability counter screen (AID 1259380); note: nearly all actives have a fitted effect of over 30% in size
Outline: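 Cells used were ER-beta-UAS-bla HEK293T in medium with 2% charcoal-stripped FBS. They were treated for 16 hr at 37C. Viability came from CellTiter-Glo luminescence.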

[17] = qHTS assay to identify small molecule antagonists of the sonic hedgehog signaling (Shh) pathway (AID 1259369; calls by dose curve; note: nearly all actives have a fitted effect of over 45% in size)
Outline: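 Conditioned medium drives Shh signalling in 3T3Gli1-Luc cells; compounds in DMSO co-applied, 24hr at 37 C, then luciferase luminescence.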

[18] = target: Estrogen receptor beta (Homo sapiens) (UniProt Q92731); assay: qHTS assay to identify small molecule antagonists of the estrogen receptor beta (ER-beta) signaling pathway (AID 1259378; active = well fitted inhibition curve with a large enough effect in the signal ratio in the repeat runs, not every such curve was filed as active; the % refers to the signal ratio)
Outline: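 ER-beta-UAS-bla HEK293T (GripTite) cells in 2% charcoal-stripped FBS medium were preincubated 6 hr at 37C, dosed with compound, then stimulated with 1 nM E2 (final) for 16 hr; beta-lactamase reporter read by B/G FRET fluorescence after 2 hr substrate loading.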
% is set by controls: 0 for no effect and ±100 for the full control effect.

Sequence of Estrogen receptor (Homo sapiens) (P03372 whole entry, looked up): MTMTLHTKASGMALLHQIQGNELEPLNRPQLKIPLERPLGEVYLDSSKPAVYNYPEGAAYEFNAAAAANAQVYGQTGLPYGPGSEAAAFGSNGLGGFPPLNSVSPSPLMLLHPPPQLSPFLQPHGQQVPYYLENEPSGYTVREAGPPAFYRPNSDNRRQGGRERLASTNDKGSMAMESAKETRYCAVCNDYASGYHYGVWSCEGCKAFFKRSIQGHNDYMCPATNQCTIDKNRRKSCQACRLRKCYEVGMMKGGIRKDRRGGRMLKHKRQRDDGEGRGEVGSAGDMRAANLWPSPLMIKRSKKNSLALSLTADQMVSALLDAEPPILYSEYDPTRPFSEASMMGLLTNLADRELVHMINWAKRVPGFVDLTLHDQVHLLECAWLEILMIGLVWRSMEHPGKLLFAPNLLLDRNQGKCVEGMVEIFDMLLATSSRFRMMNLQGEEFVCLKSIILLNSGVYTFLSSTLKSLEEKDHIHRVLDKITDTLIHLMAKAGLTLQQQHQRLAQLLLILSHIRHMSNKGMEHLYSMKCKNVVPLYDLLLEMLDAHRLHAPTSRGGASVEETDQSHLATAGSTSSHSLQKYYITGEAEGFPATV
Sequence of Estrogen receptor beta (Homo sapiens) (Q92731 whole entry, looked up): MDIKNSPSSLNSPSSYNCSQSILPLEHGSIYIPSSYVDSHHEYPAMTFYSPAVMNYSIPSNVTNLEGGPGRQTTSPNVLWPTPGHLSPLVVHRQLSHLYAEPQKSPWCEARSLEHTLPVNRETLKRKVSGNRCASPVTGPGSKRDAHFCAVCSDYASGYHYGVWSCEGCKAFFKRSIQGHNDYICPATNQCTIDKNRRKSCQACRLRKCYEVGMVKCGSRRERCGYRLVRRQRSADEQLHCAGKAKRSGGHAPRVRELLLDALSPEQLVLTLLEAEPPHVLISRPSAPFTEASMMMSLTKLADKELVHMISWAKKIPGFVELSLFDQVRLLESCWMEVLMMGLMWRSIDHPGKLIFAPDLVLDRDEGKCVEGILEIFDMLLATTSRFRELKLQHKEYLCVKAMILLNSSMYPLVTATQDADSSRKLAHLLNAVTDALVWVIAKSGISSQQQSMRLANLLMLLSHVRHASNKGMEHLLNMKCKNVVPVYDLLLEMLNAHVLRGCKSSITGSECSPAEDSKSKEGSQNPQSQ

CCCCCCCCCCCCCCCCCCOCCO
inactive: activity change, negative = cytotoxicity [1] -7.08% [at 15.8 µM] | activity change, negative = cytotoxicity [2] 1.44% [at 15.8 µM] | activity change [3] 5.03% [at 15.8 µM, stronger effect = higher value] | activity change, negative = cytotoxicity [4] 2.77% [at 15.8 µM] | cytotoxicity increase [5] -4.91% [at 15.8 µM] | activity change, negative = cytotoxicity [6] 4.04% [at 19 µM] | viability change, negative = cytotoxic [7] -0.694% [at 19 µM] | activity change, negative = inhibition [8] -1.58% [at 19 µM] | activity change, negative = inhibition [9] -2.36% [at 19 µM] | activity change, negative = cytotoxicity [10] 0.0538% [at 19 µM] | viability change, negative = cytotoxic [11] 1.32% [at 19 µM] | viability change, negative = cytotoxic [12] -0.0007% [at 19 µM] | activity change [13] -0.0679% [at 18.9 µM] | activation [14] -0.0155% [at 19 µM] | activity change, negative = cytotoxicity [15] -11.2% [at 19 µM] | activity change, negative = cytotoxicity [16] -1.63% [at 19 µM]

C=CC(=O)OCC1CCCO1 (configuration not stated)
inactive: Potency [1] | Potency [2] | Potency [3] | Potency [4] | Potency [5] | outcome [6] | outcome [7] | outcome [8] | Potency [9] | outcome [10] | outcome [11] | outcome [12] | outcome [13] | Potency [17] | Potency [18] | outcome [15] | outcome [16]

CCN1CCCC1CN (configuration not stated)
inactive: Potency [1] | Potency [2] | Potency [3] | Potency [4] | Potency [5] | outcome [6] | outcome [7] | outcome [8] | Potency [9] | outcome [10] | outcome [11] | outcome [12] | outcome [13] | Potency [17] | outcome [15]

COP(=O)(O)OP(=O)(O)OC
inactive: Potency [1] | Potency [2] | Potency [3] | Potency [4] | Potency [5] | outcome [6] | outcome [7] | outcome [8] | Potency [9] | outcome [10] | outcome [11] | outcome [13] | Potency [17] | Potency [14] | Potency [18] | outcome [15] | outcome [16]

COC(=O)c1ccccc1C(=O)O
inactive: Potency [1] | Potency [2] | Potency [3] | Potency [4] | Potency [5] | outcome [6] | outcome [7] | outcome [8] | Potency [9] | outcome [10] | outcome [11] | outcome [13] | Potency [17] | Potency [14] | Potency [18] | outcome [15] | outcome [16]

CC1(C)CC(OC(=O)CCCCCCCCC(=O)OC2CC(C)(C)NC(C)(C)C2)CC(C)(C)N1
inactive: activity change, negative = cytotoxicity [1] 13.9% [at 15.8 µM] | activity change, negative = cytotoxicity [2] 1.91% [at 15.8 µM] | activity change [3] -6.19% [at 15.8 µM, stronger effect = higher value] | activity change, negative = cytotoxicity [4] 5.75% [at 15.8 µM] | cytotoxicity increase [5] -0.141% [at 15.8 µM] | activity change, negative = cytotoxicity [6] -0.502% [at 19 µM] | viability change, negative = cytotoxic [7] 0.781% [at 19 µM] | activity change, negative = inhibition [8] -2.8% [at 19 µM] | activity change, negative = inhibition [9] 6.2% [at 19 µM] | viability change, negative = cytotoxic [11] -15.1% [at 19 µM] | viability change, negative = cytotoxic [12] -5.84% [at 19 µM] | activity change [13] 0.253% [at 18.9 µM] | activity change, negative = inhibition [17] -29.1% [at 19 µM] | activity, negative = inhibition [18] -12.7% [at 19 µM] | activity change, negative = cytotoxicity [15] 0.897% [at 19 µM]

CCC(C)C(=O)OCCc1ccccc1 (configuration not stated)
inactive: Potency [1] | Potency [2] | Potency [3] | Potency [4] | Potency [5] | outcome [6] | outcome [7] | outcome [8] | Potency [9] | outcome [10] | outcome [11] | outcome [12] | outcome [13] | outcome [15]

CCCCCCC1(C)CCC(=O)O1 (configuration not stated)
inactive: Potency [1] | Potency [2] | Potency [3] | Potency [4] | Potency [5] | outcome [6] | outcome [7] | outcome [8] | Potency [9] | outcome [10] | outcome [11] | outcome [12] | outcome [13] | Potency [17] | outcome [15] | outcome [16]

CCC/C=C(\C=O)CC
inactive: Potency [1] | Potency [2] | Potency [3] | Potency [4] | Potency [5] | outcome [6] | outcome [7] | outcome [8] | Potency [9] | outcome [10] | outcome [11] | outcome [12] | outcome [13] | Potency [17] | Potency [18] | outcome [15] | outcome [16]

N#Cc1ccccc1O
inactive: Potency [1] | Potency [2] | Potency [3] | Potency [4] | Potency [5] | outcome [6] | outcome [7] | outcome [8] | Potency [9] | outcome [10] | outcome [11] | outcome [12] | outcome [13] | Potency [17] | outcome [15] | outcome [16]

Cc1cc(C)c(C(=O)O)c(C)c1
inactive: Potency [1] | Potency [2] | Potency [3] | Potency [4] | Potency [5] | outcome [6] | outcome [7] | outcome [8] | Potency [9] | outcome [11] | outcome [12] | outcome [13] | Potency [17] | Potency [14] | Potency [18] | outcome [15] | outcome [16]

Cc1c(N)cccc1Cl
inactive: Potency [1] | Potency [2] | Potency [3] | Potency [4] | Potency [5] | outcome [6] | outcome [7] | outcome [8] | Potency [9] | outcome [10] | outcome [11] | outcome [12] | outcome [13] | Potency [14] | Potency [18] | outcome [15] | outcome [16]

COC(=O)c1cccc(Cl)c1
inactive: Potency [1] | Potency [2] | Potency [3] | Potency [4] | Potency [5] | outcome [6] | outcome [7] | outcome [8] | Potency [9] | outcome [10] | outcome [11] | outcome [13] | Potency [17] | Potency [18] | outcome [15]

CN(C)C(C)(C)CO
inactive: Potency [1] | Potency [2] | Potency [3] | Potency [4] | Potency [5] | outcome [6] | outcome [7] | outcome [8] | Potency [9] | outcome [10] | outcome [11] | outcome [12] | outcome [13] | Potency [17] | outcome [15] | outcome [16]

CC1=C(O)C(=O)C(C)O1 (configuration not stated)
inactive: Potency [1] | Potency [2] | Potency [3] | Potency [4] | Potency [5] | outcome [6] | outcome [7] | outcome [8] | Potency [9] | outcome [10] | outcome [11] | outcome [12] | outcome [13] | Potency [17] | Potency [18] | outcome [15]

O=C1OCCO1
inactive: Potency [1] | Potency [2] | Potency [3] | Potency [4] | Potency [5] | outcome [6] | outcome [7] | outcome [8] | Potency [9] | outcome [10] | outcome [11] | outcome [12] | outcome [13] | Potency [17] | outcome [15] | outcome [16]
